Drawing on PubChem BioAssay (NCI), this text covers growth for 8 compounds.

What all share (test): NCI-60 one-dose screen, 48 h (100 = growth as untreated, 0 = no growth, -100 = all killed)
Holding throughout (details): 10 µM unless noted

For test [1], the system named is DU-145 prostate.
Test [2] relates to K-562 leukemia.
Test [3] relates to MALME-3M melanoma.
Test [4] relates to MDA-MB-231 breast.
Test [5] has as its system RXF 393 renal.
For test [6], the system named is SF-268 CNS.
The subject of test [7] is SF-295 CNS.
The subject of test [8] is SF-539 CNS.
Test [9] deals with UACC-257 melanoma.
For test [10], the system named is M14 melanoma.
For test [11], the system named is HCT-15 colon.
In test [12] the test system is HT29 colon.
Test [13] deals with SNB-75 CNS.
Test [14] concerns SNB-19 CNS.
The subject of test [15] is U251 CNS.
The test system of test [16] is PC-3 prostate.
Test [17] deals with SK-MEL-5 melanoma.
For test [18], the system named is UACC-62 melanoma.
The test system of test [19] is LOX IMVI melanoma.
Test [20] has as its system SK-MEL-28 melanoma.

Compounds without any hit were thinned out: in the full panel of roughly 83,000, 20% have a hit.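 Results are percent growth after 48 hours of single-concentration exposure. 100 means growth as in untreated cells, lower positive values show inhibition; negative values down to -100 show cell death.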 A number with no mark means an inactive call. Active and inactive are the calls of the source. How the source made its calls: active means growth percent below 10; inactive means the rest.

As for `NC(=O)c1c(NC(=O)c2cccs2)sc2c1CCC(=O)C2`, the growth in test [1] was 80.3%; in [2], 10.3%; in test [3], 67%; in [4], 26.1%; in test [5], 46.4%; in test [6], 30.3%. Moreover, the growth in test [7] was 86.9%; in test [8], -3.38% (active); in test [9], 63.7%; in [10] it was 26.1%; in test [11], 16.2%; in test [12], 46.3%. Further, the growth was 28.3% in test [13]; 40.2% in [14]; 14.9% in [15]; 10.5% in test [16]; 71.5% in test [17]; 4.69% (active) in [18]. Further, the figures for the growth in [19] and in test [20] were 30.3% and 50.7%, respectively.

As to `COc1ccc(C2=NN(C(C)=O)C(c3cn(-c4ccccc4)nc3-c3ccc(Cl)cc3)C2)cc1` (stereo not given), the growth is 17.4% in [1]; 13.1% in [2]; 52% in test [3]; 17.2% in [4]; -10.5% (active) in test [5]; 27.2% in test [6]. The growth is 42.4% in test [7]; 15.8% in [8]; 66.4% in test [9]; 17.2% in [10]; 17.1% in test [11]; -6.18% (active) in test [12]. Further, the growth in [13] is -4.48% (active); in test [14], 34.2%; in test [15] it was -7.11% (active); in test [16], 34.3%; in [17], 27.1%; in [18] it was 20%. Also, the results for the growth in test [19] and in test [20] were 0.526% (active) and 56.3%, respectively.

As to `COC(=O)c1c2c(c(C)[n+]([O-])c1C)C(=O)C(NCc1ccc(OC)cc1)=CC2=O`, the growth in test [1] is 43.9%; in test [2], 11.4%; in test [3], -92.8% (active); in test [4], 5.7% (active); in test [5], 47.3%; in [6], 22.5%. Further, the growth in test [7] was 66.6%; in test [8], 10.4%; in [9], -47.5% (active); in test [10] it was 13.3%; in [11], 9.67% (active); in [12], 9.48% (active). The growth in test [13] was 127%; in test [14], 5.27% (active); in test [15] it was -13.9% (active); in test [16] it was 4.67% (active); in test [17], -53.1% (active); in test [18] it was -27.9% (active). The figures for the growth in test [19] and in test [20] were 19% and 61.9%, respectively.

Turning to `COC(=O)N1CC(Oc2ccccn2)C2CC1c1ccccc1O2` (stereo not given), the growth is 115% in test [1]; 114% in test [2]; 104% in [3]; 89.7% in test [4]; 95.1% in [5]; 102% in test [6]. Moreover, the growth was 104% in test [7]; 99.4% in test [8]; 88% in test [9]; 102% in test [10]; 98.8% in test [11]; 103% in test [12]. The growth is 98.7% in [13]; 94.5% in [14]; 104% in test [15]; 94.4% in [16]; 99.4% in test [17]; 89.5% in [18]. Further, the growth is 96.8% in [19] and 94.8% in test [20].

Turning to `O=C(CCCCCCN1CC(=O)N2[C@H](c3ccc(Cl)cc3)c3[nH]c4ccccc4c3C[C@@H]2C1=O)NO`, the growth in test [1] is 72.2%; in test [2] it was 25.2%; in test [3] it was 23%; in test [4], 68.9%; in test [5], 65.7%; in test [6] it was 85.1%. Moreover, the growth is 85.6% in test [7]; 57% in test [8]; 36.4% in [9]; 61.7% in [10]; 109% in test [11]; 67.5% in [12]. The growth was 30.2% in test [13]; 69.6% in test [14]; 53% in [15]; 48.2% in [16]; 43.8% in test [17]; 21% in [18]. Further, the figures for the growth in [19] and in test [20] were 27.1% and 45.3%, respectively.

As to `FC(F)(F)Oc1cccc(-c2cnc3ccc(-c4ccncc4)nn23)c1`, the growth in test [1] is 22.2%; in test [2], 31.6%; in test [3], 39.2%; in test [4], 32.9%; in test [5], -29.6% (active); in test [6] it was 18.9%. The growth in [7] was 17.4%; in test [8], -2.61% (active); in [9], 48.6%; in test [10], 26.8%; in [11] it was 8.36% (active); in test [12], 14.7%. In addition, the growth was 41.6% in test [13]; 23.5% in test [14]; 18.7% in test [15]; 15.5% in test [16]; 22.6% in test [17]; -0.898% (active) in [18]. Besides, the growth was 9.23% (active) in test [19] and 20% in [20].

For the compound `C#COc1cccc(Nc2ncnc3cc(NC(=O)[C@@H](C)Cl)ccc23)c1`, the growth in test [1] was 13% [6.25 µM]; in test [2], 7.85% [6.25 µM] (active); in [3], 38.2% [6.25 µM]; in test [4], 24.5% [6.25 µM]; in test [5], 7.55% [6.25 µM] (active); in [6], 21.6% [6.25 µM]. For the same compound, the growth in test [7] was 7.32% [6.25 µM] (active); in test [8], -5.67% [6.25 µM] (active); in test [9], 36.9% [6.25 µM]; in test [10], 10.4% [6.25 µM]; in [11] it was 11.6% [6.25 µM]; in test [12] it was 0.0167% [6.25 µM] (active). For the same compound, the growth in test [13] is -7.9% [6.25 µM] (active); in test [14], 19.3% [6.25 µM]; in test [15] it was 4.37% [6.25 µM] (active); in [16], 8.91% [6.25 µM] (active); in test [17], 14.2% [6.25 µM]; in [18] it was 24.9% [6.25 µM]. For the same compound, the growth in test [19] is 11.4% [6.25 µM]; in test [20] it was 38% [6.25 µM].

As to `COc1cccc(CCNc2ncnc3c2ncn3Cc2nnc3c4ccccc4c(Cl)nn23)c1`, the growth in test [1] was 50.5%; in test [2], 61.4%; in test [3] it was 55.8%; in test [4], 46.3%; in test [5], 48.7%; in test [6], 49.4%. Also, the growth in test [7] is 89.9%; in test [8] it was 72.6%; in test [9] it was 59.5%; in test [10] it was 32.2%; in test [11], 45.2%; in [12], 81.7%. The growth is 50.5% in test [13]; 74.4% in [14]; 50.7% in [15]; 59.5% in test [16]; 77.1% in test [17]; 32.9% in test [18]. The growth in test [19] is 8.78% (active); in test [20], 71.6%.
